{"source": "PubChem BioAssay (NCI)", "note": "About 83,000 compounds went through this panel and 20% of them were active in at least one assay; those are over-represented in the sample as a whole.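 Assay: single dose, 48 h. Readout: percent growth (0 = no net growth; negative = cell death). Active: <10.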 The source made the active and inactive calls.", "data": [{"system": "NCI-H322M lung", "test": "NCI-60 one-dose screen, 48 h (100 = growth as untreated, 0 = no growth, -100 = all killed)", "settings": "10 µM unless noted", "protocol": "Growth inhibition of the NCI-H322M human Non-Small Cell Lung tumor cell line is measured as a screen for anti-cancer activity. Cells are grown in 96 well plates and exposed to the test compound for 48 hours. Compounds are tested at a single concentration, which is 10^-5 M for most compounds. The reported endpoint is percent growth (GI% or GIPRCNT), where numbers from 0 - 100% represent growth inhibition, and numbers from -100% - 0 represent cell death. For example, a value of 40 represents 60% growth inhibition. A value of 0 means no net growth occurred over the course of the experiment. A value of -40 indicates 40% of cells at the beginning of the experiment died by the end of the experiment. A value of -100 means all cells are dead at the end of the experiment.\nNCI-60 Human Tumor Cell Lines Screen was performed using the standard one-dose NCI protocol, which is described in more detail at https://dtp.cancer.gov/discovery_development/nci-60/default.htm.\nCompounds with GIPRCNT values below 10 were considered active. Activity score was based on GIPRCNT using the following formula: […]\nScore is 0 for GIPRCNT values of 100 or above, 50 for GIPRCNT values of 0, and 100 for GIPRCNT values of -100.", "values": [{"smiles": "CC/C=C\\C[C@H]1C/C=C2/C(=O)C=C[C@@H]2C/C=C\\CCCC(=O)O1", "growth": "16.7% (inactive)"}, {"smiles": "CCN(CC)Cc1cc(Nc2cc(C(F)(F)F)c(C#N)c3nc4ccccc4n23)ccc1O", "growth": "16.3% (inactive)"}, {"smiles": "CS(=O)(=O)N1CCc2c(-c3cnc(N)nc3)nc(N3CCOCC3)nc21", "growth": "-12.9% (active)"}, {"smiles": "COC(=O)C1CCc2sc3ncnc(Nc4cn[nH]c4C(=O)Nc4ccc(CN5CCN(C)CC5)cc4)c3c21", "note": "(stereo not given)", "growth": "8.74% (active)"}, {"smiles": "CC(=O)C(C(C)=O)C(c1ccccc1)C(C(C)=O)C(C)=O", "growth": "99.7% (inactive)"}, {"smiles": "Cn1cnc(-c2cc3nccc(Oc4ccc(NC(=S)NC(=O)Cc5ccccc5)cc4F)c3s2)c1", "growth": "108% (inactive)"}, {"smiles": "COc1ccc(OC)c(NC2=C(SCCc3ccccc3)C(=O)c3ccccc3C2=O)c1", "growth": "89.7% (inactive)"}, {"smiles": "CC(=O)c1c(C)c2cnc(Nc3ccc(N4CCNCC4)cn3)nc2n(C2CCCC2)c1=O", "growth": "31.9% (inactive)"}, {"smiles": "O=C1CC(c2ccc(Cl)cc2)c2ncn(-c3cccc(Cl)c3)c2N1", "note": "(stereo not given)", "growth": "91.6% (inactive)"}, {"smiles": "Nc1ncnc2c1ccn2-c1cccc(NC(=O)c2ccc(N3CCOCC3)c(C(F)(F)F)c2)c1", "growth": "80.6% (inactive)"}, {"smiles": "CC(C)OP(=O)(CCC(=O)c1c[nH]c2ccccc12)OC(C)C", "growth": "103% (inactive)"}, {"smiles": "COC(=O)C1=C(C(=O)OC)C23C=C(C)C1C2=C(C)C1(CC1)[C@@](C)(O)C3=O", "note": "(stereo not given in full)", "growth": "-9.66% (active)"}, {"smiles": "NC(=O)c1n[nH]n2c1nc(=O)c1c3c(sc12)CCCC3", "growth": "101% (inactive)"}, {"smiles": "C[C@@H](NC(=O)c1ncnc(N)c1Cl)c1ncc(C(=O)Nc2cc(C(F)(F)F)c(Cl)cn2)s1", "growth": "80.9% (inactive)"}, {"smiles": "C=CC[n+]1c(/C=C2\\Sc3ccccc3N2C)sc(-c2ccccc2)c1-c1ccccc1", "growth": "24.2% (inactive)"}, {"smiles": "Cc1ccc(C(=O)Nc2ccc(CN3CCN(C)CC3)c(C(F)(F)F)c2)cc1C#Cc1cnc2cccnn12", "growth": "-98.8% (active)"}, {"smiles": "O=C(NC1CCNCC1)c1[nH]ncc1NC(=O)c1c(Cl)cccc1Cl", "growth": "5.64% (active)"}, {"smiles": "N#Cc1cc2[nH]c3ccc(OC(F)(F)F)cc3c2oc1=O", "growth": "93.5% (inactive)"}, {"smiles": "C#Cc1cccc(Nc2ncnc3cc(OCCOC)c(OCCOC)cc23)c1", "growth": "0.463% (active)"}, {"smiles": "CC12O[C@H](C[C@@H](OC(=O)CCC(=O)O)[C@H]1O)n1c3ccccc3c3c4c(c5c6ccccc6n2c5c31)C(=O)NC4=O", "growth": "34.3% (inactive)"}, {"smiles": "COc1cc(NCCCN)c2ncccc2c1", "growth": "82.9% (inactive)"}, {"smiles": "COCCOc1cnc2ccn([C@H](C)c3nnc4c(F)cc(-c5cnn(C)c5)cn34)c(=O)c2c1", "growth": "59.2% (inactive)"}, {"smiles": "O=C(O)c1ccc(Nc2ncc3c(n2)-c2ccc(Cl)cc2C(c2c(F)cccc2F)=NC3)cc1", "growth": "89% (inactive)"}, {"smiles": "S=C(NCc1ccc2c(c1)OCO2)N1CCN(c2ncnc3c2oc2ccccc23)CC1", "growth": "35.3% (inactive)"}, {"smiles": "COC[C@@H](C)n1c(C2CCOCC2)nc2c1C1C=C(OC)C(c3c(C)noc3C)=CC1N=C2", "note": "(stereo not given in full)", "growth": "40.7% (inactive)"}, {"smiles": "O=C(Nc1ccc(Nc2ncnc3sc4c(c23)CCOC4)cc1)Nc1ccc(Cl)c(C(F)(F)F)c1", "growth": "102% (inactive)"}, {"smiles": "O=C(Nc1cn[nH]c1-c1nc2ccc(CN3CCOCC3)cc2[nH]1)NC1CC1", "growth": "37.6% (inactive)"}, {"smiles": "c1cn2cc(-c3ccc4cn[nH]c4c3)nc(Nc3ccc(N4CCOCC4)cc3)c2n1", "growth": "70% (inactive)"}, {"smiles": "Cc1c(CN2CCN(C(=O)[C@H](C)O)CC2)sc2c(N3CCOCC3)nc(-c3cnc(N)nc3)nc12", "growth": "-26.1% (active)"}, {"smiles": "CS(=O)(=O)N1CCN(Cc2cc3nc(-c4cccc5[nH]ncc45)nc(N4CCOCC4)c3s2)CC1", "growth": "-6.73% (active)"}, {"smiles": "O=C1CSC(c2c(F)cccc2Cl)N1NC(=O)C(O)(c1ccccc1)c1ccccc1", "note": "(stereo not given)", "growth": "102% (inactive)"}, {"smiles": "Cn1cnc2c(F)c(Nc3ccc(Br)cc3Cl)c(C(=O)NOCCO)cc21", "growth": "11.2% (inactive)"}, {"smiles": "O=C(CNc1nnc(-c2ccc(Cl)cc2)o1)Nc1ccc(-c2nc3ccccc3s2)cc1", "growth": "95.1% (inactive)"}, {"smiles": "C[C@@H](Oc1cc(-c2cnn(C3CCNCC3)c2)cnc1N)c1c(Cl)ccc(F)c1Cl", "growth": "15.2% (inactive)"}, {"smiles": "CNc1ncc2cc(-c3cc(NC(=O)NCCC(C)(C)C)c(F)cc3C)c(C)nc2n1", "growth": "4.99% (active)"}, {"smiles": "COc1cc(C(=O)NNC(=O)c2ccc(NC(=O)CCl)cc2)cc(OC)c1OC", "growth": "88.5% (inactive)"}, {"smiles": "COc1cc2ncnc(Nc3ccc(F)c(Cl)c3)c2cc1NC(=O)/C=C/CN1CCCCC1", "growth": "-1.5% (active)"}, {"smiles": "C=CC(=O)N1CCC[C@@H](n2nc(-c3ccc(Oc4ccccc4)cc3)c3c(N)ncnc32)C1", "growth": "-1.22% (active)"}, {"smiles": "COc1cc2c(Nc3ccc(Br)cc3F)ncnc2cc1OCC1CCN(C)CC1", "growth": "6.72% (active)"}, {"smiles": "NC(=O)N1N=C(c2ccc(Cl)cc2)CC1c1cn(-c2ccccc2)nc1-c1ccc(Cl)cc1", "note": "(stereo not given)", "growth": "63.1% (inactive)"}]}]}
